Screening data (PubChem)
Autofluor counter: compound fluorescence in toxin protease inhibitor counterscreen | fluorescence intensity (no concentration beside the values) | 360,000 compounds, 3.1% hits | compound autofluorescence counterscreen, microsphere flow cytometry; hits give high values; in the data active = fluorescence intensity above about 16000; inconclusive = no clear call, values can overlap the other calls
BoNT-F LC inh: inhibitors of Botulinum neurotoxin F light chain protease; inhibition, % at 10 µM; 360,000 compounds, 0.22% hits; Multiplex microsphere protease cleavage assay, flow cytometry; in the data active = inhibition above about 35%, passing the limit was not always enough; inconclusive = no clear call, values can overlap the other calls; note: plate controls were buffer without enzyme for full effect and enzyme alone for no effect
VHR inh abs: blocks human VHR1 dual specificity phosphatase; P51452; recombinant VHR phosphatase, pNPP absorbance; inhibition, % at 13.3 µM; 290,000 compounds, 0.52% hits; in the data active = inhibition above about 50%
BoNT A protease: BoNT A light chain protease inhibition; 360,000 compounds, 0.17% hits; multiplex microsphere protease substrate cleavage, flow cytometry; inhibition, % at 10 µM; AID 588499; note: plate controls were buffer without enzyme for full effect and enzyme alone for no effect
MazF activator: increases E. coli MazEF RNase cleavage of RNA | P0AE70 | FAM/BHQ RNA-DNA oligo cleavage fluorescence, 5 h | activation, % at 20 µM | 350,000 compounds, 0.32% hits; in the data active = activation above about 50%
Anthrax LF prot: blocks Bacillus anthracis lethal factor protease; inhibition, % at 10 µM; multiplex microsphere protease cleavage assay, LF; 360,000 compounds, 0.12% hits; note: plate controls were buffer without enzyme for full effect and enzyme alone for no effect
Target sequence (P15917 whole entry, looked up): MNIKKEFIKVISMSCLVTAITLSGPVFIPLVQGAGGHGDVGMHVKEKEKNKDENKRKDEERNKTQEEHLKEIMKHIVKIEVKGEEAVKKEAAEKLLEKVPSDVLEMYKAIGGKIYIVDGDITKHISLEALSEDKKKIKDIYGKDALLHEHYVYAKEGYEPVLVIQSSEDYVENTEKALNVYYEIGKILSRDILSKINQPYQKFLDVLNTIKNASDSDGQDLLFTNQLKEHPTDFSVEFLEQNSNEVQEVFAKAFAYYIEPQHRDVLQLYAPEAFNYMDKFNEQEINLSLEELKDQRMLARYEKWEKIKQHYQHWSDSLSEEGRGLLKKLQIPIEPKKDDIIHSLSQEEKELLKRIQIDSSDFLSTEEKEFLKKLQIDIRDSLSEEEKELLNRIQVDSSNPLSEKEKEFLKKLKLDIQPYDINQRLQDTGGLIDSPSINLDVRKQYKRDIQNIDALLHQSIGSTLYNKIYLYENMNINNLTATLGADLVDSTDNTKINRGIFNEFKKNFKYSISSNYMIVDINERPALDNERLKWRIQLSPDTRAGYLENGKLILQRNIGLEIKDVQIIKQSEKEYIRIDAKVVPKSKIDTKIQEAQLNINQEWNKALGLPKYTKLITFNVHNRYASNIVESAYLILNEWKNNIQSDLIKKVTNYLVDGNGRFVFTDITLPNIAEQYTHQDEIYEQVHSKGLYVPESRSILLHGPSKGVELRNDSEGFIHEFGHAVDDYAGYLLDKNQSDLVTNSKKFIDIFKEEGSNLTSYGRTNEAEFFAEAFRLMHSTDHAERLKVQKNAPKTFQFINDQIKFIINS
The depositor's hits bear a star; ? = inconclusive; . = not tested or not shown; + = active, no number; ! = not active in a repeat. Compounds with a hit are over-represented: about 4.1% of the library has one in this group of screens. Cut-off read from the data, not from the text of the source, unless noted: active = inhibition above about 30%; inconclusive = no clear call, values can overlap the other calls; inactive = below that.

SMILES	Autofluor counter	BoNT-F LC inh	VHR inh abs	BoNT A protease	MazF activator	Anthrax LF prot
Cc1cccc(C)c1C(O)c1ncc(-c2ccccc2C(F)(F)F)[nH]1 (stereo not drawn)	4066	-8	.	-1	.	-1
CC(=O)C1=C(O)C(=CC=Cc2ccccc2)OC1=O	3897	-4	.	0	-11	-4
C#CCN(Cc1ccco1)C(=O)c1cc(COc2cccc3cccnc23)on1	3428	-2	.	0	-2	2
Cc1ccc(S(=O)(=O)CNC(=S)c2ccc3ccccc3c2)cc1	22964*	1	6	?	1	-1
Cc1cc(-c2c(C(=O)N3CCOCC3)c(C)nn2-c2cccc(C(F)(F)F)c2)no1	4002	?	25	?	5	2
Cc1ccc(NC(=O)CC2CCCC2)c(Br)c1	3690	2	-11	1	0	11
Cc1ccc(C(=O)O/N=C2\CCSc3ccc(C)cc32)cc1	19396*	0	8	?	-1	-5
O=C(COC(=O)c1ccc(Cl)nc1)NCCc1ccccc1	5464	-5	.	0	-1	1
CC1CCN(S(=O)(=O)c2ccc3c(c2)c(=O)c(C(=O)NC2CCCC2)cn3C)CC1	20721*	-4	25	?	-1	2
CCC1=NN2C(=N)/C(=C\c3ccc(OCCOc4ccc(NC(C)=O)cc4)cc3)C(=O)N=C2S1	3515	16	-46	3	2	51*
Cc1ccccc1SCC(=O)NCCCn1ccnc1	4376	1	7	3	4	0
Cc1ccc(C(=O)Nc2nnc(C3CCCCC3)s2)o1	23882*	-4	21	-1	7	-4
Cn1c(=O)[nH]c(=O)c2c1nc(CN1CCN(c3ccc(F)cc3)CC1)n2CCc1ccccc1	8253	-28	4	-4	2	-1
CCc1ccc(NC(=O)CC2C(=O)Nc3c2c(=O)n(C)c(=O)n3C)cc1 (stereo not drawn)	22007*	7	11	3	-12	1
CCN(c1ccc(C(=O)CSc2nnc(C3CC3)n2C2CC2)cc1)S(C)(=O)=O	8716	-2	.	1	-3	4
Cc1ccc(NCCC(=O)c2ccc(Cl)c(Cl)c2)cc1	23171*	-3	31	?	-5	0
CN(C)C(=O)c1ccc(NC(=O)c2cccnc2)cc1	10277	1	16	0	-4	5
O=C(NCCC1CCCCN1S(=O)(=O)c1ccccc1)C(=O)NCc1ccc(F)cc1 (stereo not drawn)	.	.	.	.	-1	.
CCCCN1C(=O)/C(=C/C=C2\SCCN2C)SC1=S	5456	-12	9	1	530*	2
Cc1ccc(S(=O)(=O)N2CCN(C(=O)CN3CCOCC3)C2C(C)C)cc1 (stereo not drawn)	22471*	0	-4	2	3	2
COc1ccc(OC)c(NC(=O)c2cc3ccccc3o2)c1	3336	-32	-11	0	13	-4
O=C1N(CN2CCC3(CC2)OCCO3)c2ccccc2C12OCCCO2	22108*	2	30	3	0	-1
CC1=C(C(=O)N2CCCCCC2)CC(CC(=O)NCCN2CCOCC2)C(=O)N1Cc1ccccc1 (stereo not drawn)	5696	-6	.	0	.	3
O=C1Nc2ccccc2OC1CC(=O)N1CCN(c2cccc(C(F)(F)F)c2)CC1 (stereo not drawn)	21735*	1	22	2	-5	2
CCn1c(SCC(=O)Nc2ccc(OC)cc2)nc2nc3c(cc2c1=O)CCCC3	3080	-1	29	-2	2	9
SMILES	Autofluor counter	BoNT-F LC inh	VHR inh abs	BoNT A protease	MazF activator	Anthrax LF prot
Cc1csc(Sc2nc3c(c(=O)[nH]c(=O)n3C)n2Cc2ccccc2Cl)n1	5276	5	-20	1	-8	-7
CCCCOC(=O)C1=C(C)Nc2ncnn2C1c1ccc(OCC)c(OC)c1 (stereo not drawn)	19529*	0	22	1	6	-5
Cc1cnc(C(=O)OCC(=O)NCc2ccc3c(c2)OCO3)cn1	4563	1	-4	0	-15	-4
Cc1cc(C(F)(F)F)nn1Cc1n[nH]c(=S)n1-c1ccc(Cl)cc1	19410*	1	2	0	2	3
CN(C)/C=C(/C(=O)c1ccc(Cl)cc1)S(=O)(=O)c1ccc(Cl)cc1	16355*	-5	21	-1	10	-1
Cc1ccccc1C(O)c1ccccn1 (stereo not drawn)	24308*	-2	21	-1	5	-1
CC1(C)CC(=O)C2=C(C1)OC(N)=C(C#N)C2c1ccccc1 (stereo not drawn)	9018	8	29	2	12	-7
Cc1ccc(CNC(=O)C2CCCCC2C(=O)O)cc1 (stereo not drawn)	21599*	1	7	?	1	-7
O=S(=O)(c1ccc2c(c1)OCCO2)N1CCC(c2nc3ccc(Cl)cc3[nH]2)CC1	15046	4	-1	4	5	3
Cc1ccc(S(C)(=O)=O)cc1C(=O)OCC(=O)N(Cc1ccccc1)Cc1ccccc1	3518	-16	.	-1	3	-2
CC1CN(C(=O)COC(=O)Cc2c(Cl)cccc2Cl)CC(C)O1 (stereo not drawn)	3592	-3	.	0	-22	1
Cc1cc(C)n2nc(SCC(=O)N3CCC4(CC3)OCCO4)nc2n1	19682*	2	29	2	-1	-8
COc1ccc(NC(=S)NCc2cccs2)cc1	4058	0	44	1	3	-6
Cc1cc(NC(=O)Cn2cc(C(F)(F)F)cc(Cl)c2=O)no1	21524*	-5	34	?	0	0
CC1(C(=O)NCc2cccs2)CCN1C(=O)Cc1cccc2ccccc12 (stereo not drawn)	3897	-3	.	0	.	-6
O=C(COC(=O)c1cccnc1)c1ccc(Cl)cc1	19665*	0	5	0	5	0
COc1ccc(-c2noc(CSc3nnc(Cc4ccccc4)n3-c3ccc(Cl)cc3)n2)cc1	24663*	-7	18	-3	-7	-3
O=C(COc1ccccc1)NS(=O)(=O)c1ccccc1	5158	2	-4	1	5	-2
COc1cc2c(cc1OC)-c1cc(Nc3ccc(F)cc3)nc(=O)n1CC2	2839	14	16	1	10	7
Cc1cc(C)c(S(=O)(=O)N2CCCC(C(=O)NCc3ccccn3)C2)c(C)c1 (stereo not drawn)	3911	12	8	3	12	-16
CCC(Sc1nc2ccccc2c(=O)n1CC1CCCO1)C(=O)NCc1cccnc1 (stereo not drawn)	20816*	-4	29	?	-1	-3
CC1(C)Oc2ccc3ccc(=O)oc3c2C(/C=N/O)=C1Cl	3622	-2	-8	0	13	-7
Nc1c(C(=O)c2ccc(Cl)cc2)sc2nc3c(cc12)CCC3	2521	5	-33	0	70*	0
CCCCOc1ccc(C(=O)N2CCCC2)cc1	16482*	-1	-8	?	6	0
CC(C)N(C(=O)CSc1nnc(-c2cc3ccccc3cc2O)n1Cc1ccco1)C(C)C	20006*	-1	6	?	-5	1
CC[C@H](C)[C@@H](CO)NC(=O)[C@H]1O[C@@H](n2ccc(=O)[nH]c2=O)[C@H](O)[C@@H]1O	5133	1	.	0	.	0
CC(C)Oc1ccc(CSc2nnc3n(C)c(=O)c4c5c(sc4n23)CCCC5)cc1	24669*	0	.	?	0	-1
